Results reported in ChEMBL document CHEMBL1961873, “Compounds: GSK PKIS; Assays: Nanosyn kinase panel” (2012).

How the values were obtained:
[1] = molecular target: T1, Mitogen-activated protein kinase 12 (Homo sapiens) (UniProt P53778); conditions: at 1 µM;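 note: values are averaged p38gamma kinase inhibition readings, compounds tested at 1 µM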
T1 sequence (whole entry): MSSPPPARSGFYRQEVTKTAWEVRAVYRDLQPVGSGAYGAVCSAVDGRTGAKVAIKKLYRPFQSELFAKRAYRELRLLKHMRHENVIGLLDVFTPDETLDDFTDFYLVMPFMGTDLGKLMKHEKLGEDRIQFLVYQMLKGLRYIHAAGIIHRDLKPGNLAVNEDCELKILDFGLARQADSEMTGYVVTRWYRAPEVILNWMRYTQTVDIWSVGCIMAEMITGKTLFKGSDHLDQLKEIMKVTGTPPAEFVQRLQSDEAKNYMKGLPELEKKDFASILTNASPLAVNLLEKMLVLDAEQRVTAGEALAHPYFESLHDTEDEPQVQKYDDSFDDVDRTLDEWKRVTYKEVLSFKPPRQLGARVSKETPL

[2] = molecular target: SRSF protein kinase 1 (Homo sapiens) (UniProt Q96SB4); conditions: at 0.1 µM
Sequence of SRSF protein kinase 1 (Homo sapiens) (Q96SB4 whole entry, canonical isoform): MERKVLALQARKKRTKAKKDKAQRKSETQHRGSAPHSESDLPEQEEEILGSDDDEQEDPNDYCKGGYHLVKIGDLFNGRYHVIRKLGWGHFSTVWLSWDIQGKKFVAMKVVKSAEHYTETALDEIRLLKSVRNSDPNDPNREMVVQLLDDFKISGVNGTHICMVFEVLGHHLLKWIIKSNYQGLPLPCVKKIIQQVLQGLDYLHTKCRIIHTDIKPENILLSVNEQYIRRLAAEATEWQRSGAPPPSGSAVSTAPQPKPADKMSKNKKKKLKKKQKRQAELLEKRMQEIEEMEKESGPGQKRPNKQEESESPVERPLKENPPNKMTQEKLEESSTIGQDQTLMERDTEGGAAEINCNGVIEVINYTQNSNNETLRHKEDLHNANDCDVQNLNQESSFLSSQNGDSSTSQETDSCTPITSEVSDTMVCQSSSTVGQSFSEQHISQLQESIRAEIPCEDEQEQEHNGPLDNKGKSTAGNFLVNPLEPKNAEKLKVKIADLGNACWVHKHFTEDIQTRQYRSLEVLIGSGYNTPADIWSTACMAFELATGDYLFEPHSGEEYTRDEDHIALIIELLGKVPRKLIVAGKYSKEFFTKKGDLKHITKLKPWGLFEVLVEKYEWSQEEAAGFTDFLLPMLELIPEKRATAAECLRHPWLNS

[3] = molecular target: SRSF protein kinase 1 (Homo sapiens) (UniProt Q96SB4); conditions: at 1 µM
[4] = molecular target: Phosphatidylinositol 4,5-bisphosphate 3-kinase catalytic subunit alpha isoform (Homo sapiens) (UniProt P42336); conditions: at 0.1 µM
Sequence of Phosphatidylinositol 4,5-bisphosphate 3-kinase catalytic subunit alpha isoform (Homo sapiens) (P42336 whole entry, canonical isoform): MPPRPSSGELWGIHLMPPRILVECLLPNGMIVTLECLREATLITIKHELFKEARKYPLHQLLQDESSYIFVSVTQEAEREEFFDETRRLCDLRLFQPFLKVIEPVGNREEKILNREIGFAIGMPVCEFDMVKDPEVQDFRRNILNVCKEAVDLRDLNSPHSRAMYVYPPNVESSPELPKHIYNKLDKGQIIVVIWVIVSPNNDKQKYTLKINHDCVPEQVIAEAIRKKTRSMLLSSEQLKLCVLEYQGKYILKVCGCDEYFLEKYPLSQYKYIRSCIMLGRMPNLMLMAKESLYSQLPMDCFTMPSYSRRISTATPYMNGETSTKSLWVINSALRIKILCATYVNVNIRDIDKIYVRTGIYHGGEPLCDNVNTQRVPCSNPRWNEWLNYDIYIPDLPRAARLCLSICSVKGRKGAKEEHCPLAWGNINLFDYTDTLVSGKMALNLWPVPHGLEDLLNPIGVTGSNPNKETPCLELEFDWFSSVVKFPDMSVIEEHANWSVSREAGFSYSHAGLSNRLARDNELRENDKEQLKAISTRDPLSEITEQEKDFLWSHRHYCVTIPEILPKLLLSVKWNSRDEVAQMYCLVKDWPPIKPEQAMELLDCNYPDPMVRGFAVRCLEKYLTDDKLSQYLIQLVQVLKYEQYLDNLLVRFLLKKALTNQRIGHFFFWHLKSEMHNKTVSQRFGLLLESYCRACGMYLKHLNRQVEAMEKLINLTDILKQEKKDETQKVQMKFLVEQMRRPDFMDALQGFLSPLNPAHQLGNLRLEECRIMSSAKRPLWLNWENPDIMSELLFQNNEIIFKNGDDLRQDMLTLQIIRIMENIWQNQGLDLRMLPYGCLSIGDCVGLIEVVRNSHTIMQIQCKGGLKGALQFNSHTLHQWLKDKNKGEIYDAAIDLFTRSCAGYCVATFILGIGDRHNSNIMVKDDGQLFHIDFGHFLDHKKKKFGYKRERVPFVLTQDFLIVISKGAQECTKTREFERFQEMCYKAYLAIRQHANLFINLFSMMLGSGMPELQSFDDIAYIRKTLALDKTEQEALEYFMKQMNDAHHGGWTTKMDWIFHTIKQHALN

[5] = molecular target: Phosphatidylinositol 4,5-bisphosphate 3-kinase catalytic subunit alpha isoform (Homo sapiens) (UniProt P42336); conditions: at 1 µM
[6] = molecular target: T2, Phosphatidylinositol 4,5-bisphosphate 3-kinase catalytic subunit delta isoform (Homo sapiens) (UniProt O00329); conditions: at 0.1 µM
T2 sequence (whole entry): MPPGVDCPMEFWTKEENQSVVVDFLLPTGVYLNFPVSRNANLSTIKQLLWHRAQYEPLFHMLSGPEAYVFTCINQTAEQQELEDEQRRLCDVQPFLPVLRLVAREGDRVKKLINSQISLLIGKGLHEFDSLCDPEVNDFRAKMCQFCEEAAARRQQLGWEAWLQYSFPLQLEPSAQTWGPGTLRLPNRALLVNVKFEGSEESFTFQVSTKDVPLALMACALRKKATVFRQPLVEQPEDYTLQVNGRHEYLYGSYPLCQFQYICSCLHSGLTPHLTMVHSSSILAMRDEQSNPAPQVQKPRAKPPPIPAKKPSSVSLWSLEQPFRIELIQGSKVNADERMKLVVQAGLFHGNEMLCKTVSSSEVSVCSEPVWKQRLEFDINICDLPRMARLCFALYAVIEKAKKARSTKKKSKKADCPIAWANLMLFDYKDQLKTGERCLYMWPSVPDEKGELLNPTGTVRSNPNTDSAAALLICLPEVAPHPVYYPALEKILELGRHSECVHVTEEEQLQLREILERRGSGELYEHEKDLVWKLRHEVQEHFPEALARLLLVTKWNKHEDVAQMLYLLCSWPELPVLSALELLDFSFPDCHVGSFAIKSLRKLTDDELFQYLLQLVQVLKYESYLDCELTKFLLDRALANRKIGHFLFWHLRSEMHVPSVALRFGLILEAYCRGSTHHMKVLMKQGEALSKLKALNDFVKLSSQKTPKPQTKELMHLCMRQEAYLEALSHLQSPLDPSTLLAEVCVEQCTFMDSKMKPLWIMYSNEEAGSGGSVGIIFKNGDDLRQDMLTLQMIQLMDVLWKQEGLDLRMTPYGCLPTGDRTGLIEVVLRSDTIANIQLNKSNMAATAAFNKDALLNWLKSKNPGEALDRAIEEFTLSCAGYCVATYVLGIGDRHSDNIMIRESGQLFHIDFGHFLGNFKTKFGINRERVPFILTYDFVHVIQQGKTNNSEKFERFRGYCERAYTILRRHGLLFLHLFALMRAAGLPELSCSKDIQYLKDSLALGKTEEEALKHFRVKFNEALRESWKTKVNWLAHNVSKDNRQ

[7] = molecular target: T2, Phosphatidylinositol 4,5-bisphosphate 3-kinase catalytic subunit delta isoform (Homo sapiens); conditions: at 1 µM
[8] = molecular target: Phosphatidylinositol 4-kinase beta (Homo sapiens) (UniProt Q9UBF8); conditions: at 0.1 µM
Sequence of Phosphatidylinositol 4-kinase beta (Homo sapiens) (Q9UBF8 2-816 limits assumed): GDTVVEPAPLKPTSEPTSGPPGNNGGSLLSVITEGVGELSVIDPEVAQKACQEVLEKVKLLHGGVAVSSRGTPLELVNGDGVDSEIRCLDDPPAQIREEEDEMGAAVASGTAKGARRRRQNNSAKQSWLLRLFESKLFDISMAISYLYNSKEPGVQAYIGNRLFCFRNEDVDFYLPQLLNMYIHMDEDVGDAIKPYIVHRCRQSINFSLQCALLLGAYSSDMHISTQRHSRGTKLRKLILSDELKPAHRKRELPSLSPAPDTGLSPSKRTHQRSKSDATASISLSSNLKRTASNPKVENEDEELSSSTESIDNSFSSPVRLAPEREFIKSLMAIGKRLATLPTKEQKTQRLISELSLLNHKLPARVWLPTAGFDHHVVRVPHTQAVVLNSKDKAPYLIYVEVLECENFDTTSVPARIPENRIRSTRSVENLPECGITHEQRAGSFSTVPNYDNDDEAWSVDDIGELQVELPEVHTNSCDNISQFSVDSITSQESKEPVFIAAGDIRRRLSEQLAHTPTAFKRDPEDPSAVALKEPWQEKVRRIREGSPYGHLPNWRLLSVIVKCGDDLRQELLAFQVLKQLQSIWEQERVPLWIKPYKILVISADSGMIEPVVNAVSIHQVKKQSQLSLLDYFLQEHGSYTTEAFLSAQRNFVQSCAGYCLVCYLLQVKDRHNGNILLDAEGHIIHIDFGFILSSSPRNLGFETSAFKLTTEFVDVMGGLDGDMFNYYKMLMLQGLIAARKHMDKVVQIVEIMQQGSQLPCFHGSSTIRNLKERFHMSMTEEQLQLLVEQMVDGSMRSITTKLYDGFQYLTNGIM

[9] = molecular target: Phosphatidylinositol 4-kinase beta (Homo sapiens) (UniProt Q9UBF8); conditions: at 1 µM
[10] = molecular target: Sphingosine kinase 1 (Homo sapiens) (UniProt Q9NYA1); conditions: at 0.1 µM
Sequence of Sphingosine kinase 1 (Homo sapiens) (Q9NYA1 whole entry): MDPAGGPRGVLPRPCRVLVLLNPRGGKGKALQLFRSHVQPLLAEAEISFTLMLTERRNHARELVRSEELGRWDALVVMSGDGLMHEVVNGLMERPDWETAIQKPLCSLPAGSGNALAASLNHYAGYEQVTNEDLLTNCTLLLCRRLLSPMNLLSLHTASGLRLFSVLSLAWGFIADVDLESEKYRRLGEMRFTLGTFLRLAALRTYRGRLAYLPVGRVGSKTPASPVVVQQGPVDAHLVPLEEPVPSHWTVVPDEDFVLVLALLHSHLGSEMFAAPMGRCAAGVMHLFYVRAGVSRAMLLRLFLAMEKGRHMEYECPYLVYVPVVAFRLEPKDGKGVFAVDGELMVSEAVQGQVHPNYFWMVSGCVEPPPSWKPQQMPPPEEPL

[11] = molecular target: Sphingosine kinase 1 (Homo sapiens) (UniProt Q9NYA1); conditions: at 1 µM
[12] = molecular target: T3, Sphingosine kinase 2 (Homo sapiens) (UniProt Q9NRA0); conditions: at 0.1 µM
T3 sequence (whole entry): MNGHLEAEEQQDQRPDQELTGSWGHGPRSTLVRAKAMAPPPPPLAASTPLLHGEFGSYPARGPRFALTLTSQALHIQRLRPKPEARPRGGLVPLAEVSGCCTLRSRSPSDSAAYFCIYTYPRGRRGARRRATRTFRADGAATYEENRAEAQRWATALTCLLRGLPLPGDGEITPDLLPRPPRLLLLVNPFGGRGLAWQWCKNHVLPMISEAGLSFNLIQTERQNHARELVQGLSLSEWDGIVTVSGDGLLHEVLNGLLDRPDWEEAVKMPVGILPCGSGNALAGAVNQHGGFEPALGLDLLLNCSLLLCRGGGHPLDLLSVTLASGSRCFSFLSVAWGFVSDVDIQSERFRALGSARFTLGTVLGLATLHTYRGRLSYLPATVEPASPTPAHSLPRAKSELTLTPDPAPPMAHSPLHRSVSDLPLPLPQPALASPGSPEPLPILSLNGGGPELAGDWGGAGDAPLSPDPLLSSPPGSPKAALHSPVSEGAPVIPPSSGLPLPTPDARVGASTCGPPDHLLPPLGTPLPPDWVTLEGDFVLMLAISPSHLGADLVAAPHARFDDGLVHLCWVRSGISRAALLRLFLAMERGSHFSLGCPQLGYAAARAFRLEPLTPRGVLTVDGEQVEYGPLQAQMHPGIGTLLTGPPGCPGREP

[13] = molecular target: T3, Sphingosine kinase 2 (Homo sapiens); conditions: at 1 µM
[14] = molecular target: Casein kinase II subunit alpha (Homo sapiens) (UniProt P68400); conditions: at 0.1 µM
Sequence of Casein kinase II subunit alpha (Homo sapiens) (P68400 whole entry, looked up): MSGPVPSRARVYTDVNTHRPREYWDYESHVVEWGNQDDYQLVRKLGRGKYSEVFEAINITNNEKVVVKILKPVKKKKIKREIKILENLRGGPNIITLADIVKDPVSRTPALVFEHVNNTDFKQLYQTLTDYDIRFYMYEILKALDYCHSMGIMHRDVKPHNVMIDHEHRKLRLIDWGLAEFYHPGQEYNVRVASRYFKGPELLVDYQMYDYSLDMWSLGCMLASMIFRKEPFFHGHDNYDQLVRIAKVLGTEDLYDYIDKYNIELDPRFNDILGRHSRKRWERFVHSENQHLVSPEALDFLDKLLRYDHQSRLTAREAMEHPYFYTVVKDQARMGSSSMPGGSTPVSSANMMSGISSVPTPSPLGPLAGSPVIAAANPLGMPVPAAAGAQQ

[15] = molecular target: Casein kinase II subunit alpha (Homo sapiens) (UniProt P68400); conditions: at 1 µM
[16] = molecular target: T4, Inhibitor of nuclear factor kappa-B kinase subunit alpha (Homo sapiens) (UniProt O15111); conditions: at 0.1 µM
T4 sequence (whole entry): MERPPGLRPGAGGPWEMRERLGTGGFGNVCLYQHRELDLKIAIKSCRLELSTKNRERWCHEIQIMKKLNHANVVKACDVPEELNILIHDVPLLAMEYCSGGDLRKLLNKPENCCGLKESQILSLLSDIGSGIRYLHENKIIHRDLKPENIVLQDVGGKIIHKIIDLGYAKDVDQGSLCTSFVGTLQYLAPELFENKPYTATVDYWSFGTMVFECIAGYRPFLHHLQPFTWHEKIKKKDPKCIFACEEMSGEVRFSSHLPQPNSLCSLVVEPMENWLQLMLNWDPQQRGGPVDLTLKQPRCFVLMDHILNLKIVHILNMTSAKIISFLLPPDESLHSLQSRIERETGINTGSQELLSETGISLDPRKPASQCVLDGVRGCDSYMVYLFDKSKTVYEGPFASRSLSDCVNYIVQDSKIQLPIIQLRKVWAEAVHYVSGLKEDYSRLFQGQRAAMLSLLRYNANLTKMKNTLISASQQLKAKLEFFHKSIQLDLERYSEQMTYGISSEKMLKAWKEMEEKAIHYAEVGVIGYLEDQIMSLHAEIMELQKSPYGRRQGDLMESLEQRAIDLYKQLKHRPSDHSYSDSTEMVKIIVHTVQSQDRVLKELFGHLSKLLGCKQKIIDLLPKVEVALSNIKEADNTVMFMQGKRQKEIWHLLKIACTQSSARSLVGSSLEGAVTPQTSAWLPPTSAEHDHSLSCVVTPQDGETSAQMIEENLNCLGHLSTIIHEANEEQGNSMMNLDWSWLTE

[17] = molecular target: T4, Inhibitor of nuclear factor kappa-B kinase subunit alpha (Homo sapiens); conditions: at 1 µM
[18] = molecular target: T5, Inhibitor of nuclear factor kappa-B kinase subunit beta (Homo sapiens) (UniProt O14920); conditions: at 0.1 µM
T5 sequence (whole entry): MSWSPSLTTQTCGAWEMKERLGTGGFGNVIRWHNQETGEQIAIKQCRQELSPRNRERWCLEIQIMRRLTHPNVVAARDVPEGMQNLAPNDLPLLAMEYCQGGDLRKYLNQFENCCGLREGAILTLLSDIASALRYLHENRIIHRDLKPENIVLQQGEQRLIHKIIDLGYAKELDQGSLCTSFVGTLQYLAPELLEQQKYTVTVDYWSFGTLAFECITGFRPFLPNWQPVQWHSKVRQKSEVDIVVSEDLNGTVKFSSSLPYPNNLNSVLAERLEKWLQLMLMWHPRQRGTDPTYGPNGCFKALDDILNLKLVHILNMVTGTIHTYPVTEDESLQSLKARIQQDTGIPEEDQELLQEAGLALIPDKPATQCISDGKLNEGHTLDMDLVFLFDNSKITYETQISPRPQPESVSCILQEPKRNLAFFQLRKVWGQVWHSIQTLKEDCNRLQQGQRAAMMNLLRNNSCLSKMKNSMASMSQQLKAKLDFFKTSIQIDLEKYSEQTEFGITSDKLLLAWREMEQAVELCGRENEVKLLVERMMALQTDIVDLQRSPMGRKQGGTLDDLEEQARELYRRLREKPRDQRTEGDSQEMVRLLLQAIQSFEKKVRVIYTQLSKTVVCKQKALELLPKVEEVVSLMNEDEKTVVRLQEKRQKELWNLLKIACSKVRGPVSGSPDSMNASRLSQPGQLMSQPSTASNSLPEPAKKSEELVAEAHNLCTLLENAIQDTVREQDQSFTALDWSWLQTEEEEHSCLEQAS

[19] = molecular target: T5, Inhibitor of nuclear factor kappa-B kinase subunit beta (Homo sapiens); conditions: at 1 µM
[20] = molecular target: T6, Inhibitor of nuclear factor kappa-B kinase subunit epsilon (Homo sapiens) (UniProt Q14164); conditions: at 0.1 µM;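 note: mean inhibition of IKKε reported, from the GSK PKIS dataset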
T6 sequence (whole entry): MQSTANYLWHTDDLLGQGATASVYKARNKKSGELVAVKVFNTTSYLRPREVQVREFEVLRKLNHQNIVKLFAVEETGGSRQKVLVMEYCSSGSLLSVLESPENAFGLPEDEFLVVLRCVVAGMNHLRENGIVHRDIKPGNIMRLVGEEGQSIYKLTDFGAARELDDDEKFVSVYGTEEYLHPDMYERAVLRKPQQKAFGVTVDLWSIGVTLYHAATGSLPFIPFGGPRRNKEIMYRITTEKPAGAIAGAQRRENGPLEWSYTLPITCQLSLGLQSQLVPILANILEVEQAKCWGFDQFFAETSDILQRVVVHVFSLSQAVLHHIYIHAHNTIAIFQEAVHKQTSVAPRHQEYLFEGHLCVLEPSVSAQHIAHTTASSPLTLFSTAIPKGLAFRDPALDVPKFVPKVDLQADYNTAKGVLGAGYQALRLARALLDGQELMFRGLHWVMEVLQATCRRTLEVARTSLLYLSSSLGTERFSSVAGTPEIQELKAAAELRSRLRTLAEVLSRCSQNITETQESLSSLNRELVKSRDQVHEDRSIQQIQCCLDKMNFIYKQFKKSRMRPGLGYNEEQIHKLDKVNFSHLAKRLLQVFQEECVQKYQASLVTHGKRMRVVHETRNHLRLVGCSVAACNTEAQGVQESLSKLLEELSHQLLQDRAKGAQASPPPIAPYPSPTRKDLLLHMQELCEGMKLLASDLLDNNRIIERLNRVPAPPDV

SMILES	inhibition [1]	inhibition [2]	inhibition [3]	inhibition [4]	inhibition [5]	inhibition [6]	inhibition [7]	inhibition [8]	inhibition [9]	inhibition [10]	inhibition [11]	inhibition [12]	inhibition [13]	inhibition [14]	inhibition [15]	inhibition [16]	inhibition [17]	inhibition [18]	inhibition [19]	inhibition [20]
C[C@@H](Oc1cc(-n2cnc3ccc(OC4CCN(C)CC4)cc32)sc1C(N)=O)c1ccccc1Cl	5.86%	-2.69%	-1.4%	5.06%	19.7%	9.45%	62.5%	-3.18%	3.72%	-2.98%	-0.63%	-0.31%	-1.96%	8.71%	7.82%	6.24%	7.13%	7.4%	4.96%	5.46%
COc1cc(Nc2ncc3c(C)nc(-c4cccc(Oc5ccccc5)c4)n3n2)cc(OC)c1OC	0.85%	-2.01%	-3.6%	0.78%	1.96%	0.25%	2.99%	2.58%	2.46%	-1.6%	-0.76%	0.82%	0%	0.59%	12.7%	2.21%	-5.5%	1.1%	0.16%	2.97%
Cc1ccc(NC(=O)c2ccoc2)cc1-c1ccc(C(=O)NCC2CC2)cc1	1.97%	-1.34%	-0.85%	2.81%	3.57%	1.77%	2.51%	1.89%	-1.62%	0%	-2.32%	0.42%	-0.05%	2.64%	1.38%	0.11%	7.23%	3.9%	3.86%	3.64%
